Laboratory results published in the supplement of paper PMC10849652.
Of roughly 7,900 targets only a part is listed; those with a hit were picked by preference. About 0.6% of all pairs of compound and target were hits.

The targets below were run with c1cn2cc(-c3ccc4cn[nH]c4c3)nc(Nc3ccc(N4CCOCC4)cc3)c2n1 [entospletinib] (assay: log2 fold change, soluble protein after heating vs DMSO (PISA); higher = thermal stabilisation; K562 cells, 10 uM, 30 min; active = over 0.2 and 3.5 SD of the protein, either way, in both replicates (recomputed)).
How it was run: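 K562 cells at 2×10^6 cells/mL were treated with 10 μM compound for 30 min. Aliquots were heated for 3 min across 48°C-58°C, pooled, and extracted in PBS with 0.5% NP-40 at 4°C; soluble protein was the supernatant after 21,000xg for 90 min. Soluble protein was quantified by TMTpro 16plex LC-MS/MS with channel sums equalised, and reported as log2 fold change in thermal stability against DMSO controls, with values from duplicates.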

Sequence of UniProt Q9BUP3 (Q9BUP3 whole entry, looked up): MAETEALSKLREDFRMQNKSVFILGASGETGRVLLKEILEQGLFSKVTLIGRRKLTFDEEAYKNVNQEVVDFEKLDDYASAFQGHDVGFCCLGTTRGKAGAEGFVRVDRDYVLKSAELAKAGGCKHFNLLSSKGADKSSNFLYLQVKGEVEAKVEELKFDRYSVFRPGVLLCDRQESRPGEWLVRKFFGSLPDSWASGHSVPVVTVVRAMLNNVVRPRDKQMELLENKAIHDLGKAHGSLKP
Sequence of UniProt Q9H4G4 (Q9H4G4 whole entry, looked up): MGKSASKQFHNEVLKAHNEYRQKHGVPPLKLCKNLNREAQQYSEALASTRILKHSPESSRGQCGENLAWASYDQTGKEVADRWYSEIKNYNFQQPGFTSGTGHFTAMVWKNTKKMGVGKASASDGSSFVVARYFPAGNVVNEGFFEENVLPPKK
Sequence of UniProt Q13547 (Q13547 whole entry, looked up): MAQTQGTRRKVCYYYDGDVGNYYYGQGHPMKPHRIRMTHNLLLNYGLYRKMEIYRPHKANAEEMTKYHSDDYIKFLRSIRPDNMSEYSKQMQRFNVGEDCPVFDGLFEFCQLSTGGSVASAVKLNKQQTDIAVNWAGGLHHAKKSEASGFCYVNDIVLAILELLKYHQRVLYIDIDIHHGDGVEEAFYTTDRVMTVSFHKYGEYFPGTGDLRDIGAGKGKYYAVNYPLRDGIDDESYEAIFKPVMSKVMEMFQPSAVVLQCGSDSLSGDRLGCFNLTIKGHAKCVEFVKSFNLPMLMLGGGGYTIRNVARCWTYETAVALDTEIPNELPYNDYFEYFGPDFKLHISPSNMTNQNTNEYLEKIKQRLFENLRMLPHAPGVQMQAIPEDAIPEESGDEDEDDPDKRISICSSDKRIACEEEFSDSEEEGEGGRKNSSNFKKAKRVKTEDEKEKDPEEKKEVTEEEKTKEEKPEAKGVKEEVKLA
Sequence of UniProt Q9Y5Q8 (Q9Y5Q8 whole entry, looked up): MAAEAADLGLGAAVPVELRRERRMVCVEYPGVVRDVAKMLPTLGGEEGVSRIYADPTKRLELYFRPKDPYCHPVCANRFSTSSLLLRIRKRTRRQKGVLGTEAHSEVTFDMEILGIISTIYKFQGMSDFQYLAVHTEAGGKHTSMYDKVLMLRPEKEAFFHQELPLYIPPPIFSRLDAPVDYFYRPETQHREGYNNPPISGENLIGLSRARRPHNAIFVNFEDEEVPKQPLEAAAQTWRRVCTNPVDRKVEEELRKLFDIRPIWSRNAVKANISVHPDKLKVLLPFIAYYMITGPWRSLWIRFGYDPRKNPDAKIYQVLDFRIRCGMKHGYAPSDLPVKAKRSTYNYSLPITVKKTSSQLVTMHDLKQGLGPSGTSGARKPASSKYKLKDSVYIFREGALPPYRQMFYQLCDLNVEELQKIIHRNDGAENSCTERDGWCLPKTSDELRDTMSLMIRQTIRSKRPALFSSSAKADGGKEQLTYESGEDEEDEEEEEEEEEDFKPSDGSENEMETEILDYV
Sequence of UniProt Q04446 (Q04446 whole entry, looked up): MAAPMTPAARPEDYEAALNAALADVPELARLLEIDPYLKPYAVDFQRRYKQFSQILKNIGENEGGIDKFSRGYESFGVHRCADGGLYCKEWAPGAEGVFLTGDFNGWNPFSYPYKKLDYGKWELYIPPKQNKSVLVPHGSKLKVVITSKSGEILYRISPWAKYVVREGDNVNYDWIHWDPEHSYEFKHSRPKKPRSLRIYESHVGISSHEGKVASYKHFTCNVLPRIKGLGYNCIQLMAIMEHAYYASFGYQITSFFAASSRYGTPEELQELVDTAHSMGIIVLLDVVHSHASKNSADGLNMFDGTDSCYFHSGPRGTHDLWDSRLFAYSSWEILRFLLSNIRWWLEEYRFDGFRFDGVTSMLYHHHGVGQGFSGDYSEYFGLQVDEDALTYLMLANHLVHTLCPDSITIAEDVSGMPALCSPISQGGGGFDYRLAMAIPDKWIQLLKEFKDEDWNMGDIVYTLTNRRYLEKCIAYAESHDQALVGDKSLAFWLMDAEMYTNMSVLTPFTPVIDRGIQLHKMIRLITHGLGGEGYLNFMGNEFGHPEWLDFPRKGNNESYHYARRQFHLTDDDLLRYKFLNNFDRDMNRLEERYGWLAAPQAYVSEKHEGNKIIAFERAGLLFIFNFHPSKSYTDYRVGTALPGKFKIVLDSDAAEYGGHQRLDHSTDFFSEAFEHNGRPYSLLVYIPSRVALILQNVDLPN
Sequence of UniProt Q53R41 (Q53R41 whole entry, looked up): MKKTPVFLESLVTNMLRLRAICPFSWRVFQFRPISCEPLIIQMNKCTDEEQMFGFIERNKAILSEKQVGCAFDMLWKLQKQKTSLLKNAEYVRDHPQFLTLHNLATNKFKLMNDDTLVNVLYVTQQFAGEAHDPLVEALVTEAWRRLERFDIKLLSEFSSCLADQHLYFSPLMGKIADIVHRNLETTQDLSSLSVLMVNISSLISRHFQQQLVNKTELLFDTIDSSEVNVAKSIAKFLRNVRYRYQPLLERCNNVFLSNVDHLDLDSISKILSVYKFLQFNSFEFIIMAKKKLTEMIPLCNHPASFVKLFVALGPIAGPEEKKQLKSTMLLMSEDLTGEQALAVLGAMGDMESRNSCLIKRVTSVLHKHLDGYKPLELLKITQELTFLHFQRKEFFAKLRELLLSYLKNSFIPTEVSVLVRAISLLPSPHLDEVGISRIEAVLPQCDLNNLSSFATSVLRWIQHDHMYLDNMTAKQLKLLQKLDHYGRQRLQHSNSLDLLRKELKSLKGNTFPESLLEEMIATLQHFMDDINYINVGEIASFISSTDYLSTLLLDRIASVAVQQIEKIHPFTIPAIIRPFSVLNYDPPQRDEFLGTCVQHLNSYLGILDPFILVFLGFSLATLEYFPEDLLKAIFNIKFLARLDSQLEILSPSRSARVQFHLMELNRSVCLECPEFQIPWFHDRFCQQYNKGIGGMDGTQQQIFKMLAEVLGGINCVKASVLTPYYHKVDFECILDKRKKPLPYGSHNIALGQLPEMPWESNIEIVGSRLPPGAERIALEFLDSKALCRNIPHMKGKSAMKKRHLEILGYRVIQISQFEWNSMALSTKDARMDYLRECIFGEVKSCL
Sequence of UniProt Q6P3S6 (Q6P3S6 whole entry, looked up): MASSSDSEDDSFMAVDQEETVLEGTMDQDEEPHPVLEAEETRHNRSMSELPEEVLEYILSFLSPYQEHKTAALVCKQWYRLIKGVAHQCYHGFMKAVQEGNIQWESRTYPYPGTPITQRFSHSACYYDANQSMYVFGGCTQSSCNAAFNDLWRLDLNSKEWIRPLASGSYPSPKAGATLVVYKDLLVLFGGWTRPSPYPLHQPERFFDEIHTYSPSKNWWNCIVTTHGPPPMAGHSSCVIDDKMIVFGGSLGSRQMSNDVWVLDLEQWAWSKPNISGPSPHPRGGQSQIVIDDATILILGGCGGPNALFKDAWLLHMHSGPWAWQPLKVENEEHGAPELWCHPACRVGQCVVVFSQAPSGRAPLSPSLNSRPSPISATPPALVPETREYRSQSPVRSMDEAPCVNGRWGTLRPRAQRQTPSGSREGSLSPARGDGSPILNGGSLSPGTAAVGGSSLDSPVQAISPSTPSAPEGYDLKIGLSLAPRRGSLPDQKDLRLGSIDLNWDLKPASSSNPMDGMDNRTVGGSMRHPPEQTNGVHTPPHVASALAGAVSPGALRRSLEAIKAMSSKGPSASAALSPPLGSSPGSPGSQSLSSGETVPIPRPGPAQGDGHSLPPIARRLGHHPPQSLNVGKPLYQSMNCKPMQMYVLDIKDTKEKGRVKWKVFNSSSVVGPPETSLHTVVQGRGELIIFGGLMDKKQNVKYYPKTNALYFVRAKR
Sequence of UniProt Q9Y3I1 (Q9Y3I1 whole entry, looked up): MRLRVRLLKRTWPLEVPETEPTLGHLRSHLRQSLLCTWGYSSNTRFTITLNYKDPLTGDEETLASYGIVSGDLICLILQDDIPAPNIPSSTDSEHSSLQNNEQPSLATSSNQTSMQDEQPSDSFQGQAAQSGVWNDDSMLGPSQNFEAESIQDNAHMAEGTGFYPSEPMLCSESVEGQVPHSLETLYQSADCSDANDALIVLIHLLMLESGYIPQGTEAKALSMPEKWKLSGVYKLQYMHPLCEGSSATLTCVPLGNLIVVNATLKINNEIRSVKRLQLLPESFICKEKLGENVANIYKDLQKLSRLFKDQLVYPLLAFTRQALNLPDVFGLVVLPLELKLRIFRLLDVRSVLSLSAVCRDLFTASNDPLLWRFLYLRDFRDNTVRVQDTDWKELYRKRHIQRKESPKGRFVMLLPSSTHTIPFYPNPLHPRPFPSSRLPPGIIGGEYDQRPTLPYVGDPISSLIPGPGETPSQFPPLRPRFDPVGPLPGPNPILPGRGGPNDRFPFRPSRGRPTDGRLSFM
Sequence of UniProt O94925 (O94925 whole entry, looked up): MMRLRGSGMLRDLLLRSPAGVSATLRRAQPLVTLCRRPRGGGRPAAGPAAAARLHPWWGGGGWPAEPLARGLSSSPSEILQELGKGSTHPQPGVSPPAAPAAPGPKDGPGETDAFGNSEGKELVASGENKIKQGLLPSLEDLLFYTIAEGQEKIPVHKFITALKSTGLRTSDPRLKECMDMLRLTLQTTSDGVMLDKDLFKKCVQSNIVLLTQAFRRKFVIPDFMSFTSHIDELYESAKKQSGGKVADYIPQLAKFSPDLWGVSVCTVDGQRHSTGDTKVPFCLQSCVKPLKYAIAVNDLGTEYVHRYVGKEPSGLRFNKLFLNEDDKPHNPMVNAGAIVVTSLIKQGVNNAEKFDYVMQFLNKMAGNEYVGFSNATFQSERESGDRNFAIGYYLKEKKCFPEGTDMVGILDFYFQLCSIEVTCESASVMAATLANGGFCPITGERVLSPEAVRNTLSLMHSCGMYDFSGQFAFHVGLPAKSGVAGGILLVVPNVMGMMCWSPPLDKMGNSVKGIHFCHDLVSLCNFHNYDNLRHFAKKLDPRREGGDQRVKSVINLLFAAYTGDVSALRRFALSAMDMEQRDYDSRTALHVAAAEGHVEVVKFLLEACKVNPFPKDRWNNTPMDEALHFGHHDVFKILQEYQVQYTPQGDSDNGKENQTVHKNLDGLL
Sequence of UniProt Q01628 (Q01628 whole entry, looked up): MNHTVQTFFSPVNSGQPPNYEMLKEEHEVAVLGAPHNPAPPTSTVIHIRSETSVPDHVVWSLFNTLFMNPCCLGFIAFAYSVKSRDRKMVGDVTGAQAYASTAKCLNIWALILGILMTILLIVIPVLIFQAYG

log2 fold change, inactive:
GLIPR2 (UniProt Q9H4G4) 0.055
IDH3A (UniProt P50213) -0.024
GTF2A2 (UniProt P52657) 0.014
FARS2 (UniProt O95363) 0.011
HEXA (UniProt P06865) 0
FMR1 (UniProt Q06787) 0.01
FIBP (UniProt O43427) 0.455
FIZ1 (UniProt Q96SL8) 0.042
HTATIP2 isoform 3 (UniProt Q9BUP3) 0.003
GGA2 (UniProt Q9UJY4) -0.117
FBXO7 (UniProt Q9Y3I1) -0.009
GLS isoform 3 (UniProt O94925) -0.055
FAT2 (UniProt Q9NYQ8) 0.119
HDAC1 (UniProt Q13547) -0.014
HNRNPUL1 (UniProt M0R247) -0.056
FBXO42 (UniProt Q6P3S6) -0.049
GTF3C5 isoform 3 (UniProt Q9Y5Q8) 0.226
GALC (UniProt P54803) 0.067
GBE1 (UniProt Q04446) 0.039
GSTP1 (UniProt P09211) -0.03
FASTKD1 (UniProt Q53R41) -0.11
FKBP7 (UniProt Q9Y680) -0.012
IFITM3 (UniProt Q01628) 0.034
